From PMC4336329 (PLoS ONE, 2015)
Out of some 310,000 compounds screened, about 14,000 (4.5%) showed an effect of 50% or more. The effect is printed as a negative number. Shown is part of a subset that was picked to be rich in strong results.

molecular target: human ether-à-go-go-related gene (hERG) potassium channel (human, UniProt Q12809); assay: primary screen, population patch clamp on CHO cells stably expressing hERG; higher = less effect of the substance
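Further: peak tail current of the secondary pulse compared with the same well before compound.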

Sequence of human ether-à-go-go-related gene (hERG) potassium channel (Q12809 whole entry, looked up): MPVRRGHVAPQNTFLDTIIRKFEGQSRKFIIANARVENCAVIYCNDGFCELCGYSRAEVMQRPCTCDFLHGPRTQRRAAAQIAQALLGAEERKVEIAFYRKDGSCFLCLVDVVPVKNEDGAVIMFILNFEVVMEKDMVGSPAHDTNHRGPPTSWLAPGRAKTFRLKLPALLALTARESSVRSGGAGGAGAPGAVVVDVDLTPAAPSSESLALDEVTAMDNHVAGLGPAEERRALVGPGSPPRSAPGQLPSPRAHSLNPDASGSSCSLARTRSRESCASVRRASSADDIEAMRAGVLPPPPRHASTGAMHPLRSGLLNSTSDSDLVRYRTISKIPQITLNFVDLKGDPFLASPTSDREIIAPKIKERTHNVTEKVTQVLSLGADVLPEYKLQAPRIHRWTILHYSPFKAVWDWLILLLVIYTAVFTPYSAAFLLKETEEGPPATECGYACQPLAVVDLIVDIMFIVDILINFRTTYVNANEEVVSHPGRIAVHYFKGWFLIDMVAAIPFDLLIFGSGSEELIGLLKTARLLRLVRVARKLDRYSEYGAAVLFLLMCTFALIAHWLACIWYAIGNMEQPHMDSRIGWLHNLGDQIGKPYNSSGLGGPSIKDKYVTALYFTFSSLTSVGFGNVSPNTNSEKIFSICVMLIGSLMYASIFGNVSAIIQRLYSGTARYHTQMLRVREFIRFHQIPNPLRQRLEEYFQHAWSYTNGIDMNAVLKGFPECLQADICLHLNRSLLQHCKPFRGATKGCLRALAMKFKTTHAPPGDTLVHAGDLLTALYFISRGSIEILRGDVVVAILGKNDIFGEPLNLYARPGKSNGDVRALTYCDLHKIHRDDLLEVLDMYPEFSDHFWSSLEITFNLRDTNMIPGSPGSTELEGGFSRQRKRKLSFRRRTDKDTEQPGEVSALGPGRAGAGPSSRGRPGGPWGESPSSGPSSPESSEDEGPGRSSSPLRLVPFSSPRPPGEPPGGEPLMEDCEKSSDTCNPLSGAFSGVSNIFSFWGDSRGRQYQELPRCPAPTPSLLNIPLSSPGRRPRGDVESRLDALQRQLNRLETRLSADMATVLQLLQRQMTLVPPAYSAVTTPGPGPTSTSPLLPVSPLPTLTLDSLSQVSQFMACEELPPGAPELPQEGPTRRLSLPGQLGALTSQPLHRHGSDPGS

SMILES	hERG current change (%, negative = inhibition) at 10uM [%]
Cc1ccc(-n2nc3c(c2NC(=O)c2ccc4c(c2)OCO4)CS(=O)C3)cc1 (stereo not shown)	7.09
c1ccc(NCc2cccnc2)cc1	12.1
CCCc1[nH]n(-c2nc3ccccc3s2)c(=O)c1C=NCC1CCCO1 (stereo not shown)	-65.5
C/C(=N\NC(=O)c1ccccc1O)c1ccc(Br)s1	11
CN=C(Nc1cc(C)nn1-c1ccccc1)c1ccc(F)cc1	-9.94
CCOc1ccc(CN2CCN(Cc3c[nH]c4ccccc34)CC2)cc1.O=C(O)C(=O)O	-84.4
CC(CN1C(C)CCCC1C)OC(=O)c1ccc(Cl)cc1 (stereo not shown)	-44.8
Cc1cccc(-c2cc3nc4c(c(N5CCC6(CC5)OCCO6)n3n2)CCCC4)c1	10.2
CN(CC(=O)NCc1cccnc1)S(=O)(=O)c1ccc(F)cc1	21.3
O=c1[nH]c(C2CC2)nc2sc3c(c12)CCCC3	15.8
CC1CCN(Cc2cc(=O)oc3cc(O)c(Cl)cc23)CC1	9.11
O=C(O)COc1ccc(Cl)cc1Cl	7.53
CC1=C(C(=O)Nc2ccccc2)C(c2ccco2)C(C#N)=C(SCC(=O)Nc2cccc(C)c2C)N1 (stereo not shown)	17.9
COc1ccccc1C(=O)OCC(=O)Nc1cc(S(=O)(=O)N2CCOCC2)ccc1N1CCCC1	-7.82
CCOC(=O)c1ccc(Cl)c(S(=O)(=O)N2CCCC2)c1	23.8
Cl.O=C(CCN1CCCCCC1)Nc1ccc(F)cc1	-42.8
Cc1ccc2c(C(=O)CN3CC(C)CC(C)C3)c(C)[nH]c2c1 (stereo not shown)	-51
O=C(NCC(c1ccco1)N1CCc2ccccc2C1)c1cccc([N+](=O)[O-])c1 (stereo not shown)	-67.2
CCOC(=O)c1c(NC(=O)CSc2nc3ccccc3[nH]2)sc2c1CC(C)(C)NC2(C)C	-45.2
O=[N+]([O-])c1ccc(SCCc2ccccn2)cc1	-44.3
Cc1cc2oc(=O)cc(CN3CCCCC3C)c2cc1Cl (stereo not shown)	-0.834
CCOC(=O)c1ccc(NS(=O)(=O)c2c(C)[nH]c(C)c2C(=O)N2CCCCC2)cc1	7.73

SMILES	hERG current change (%, negative = inhibition) at 10uM [%]
CCCCCn1c(N2CCC(Cc3ccccc3)CC2)nc2c1c(=O)[nH]c(=O)n2C	-11
COc1ccccc1NC(=O)CSc1ccc2nnc(-c3cccnc3)n2n1	-57
Cc1cc(N2CCC(C(=O)Nc3ccc(F)cc3)CC2)nc(-c2ccccc2)n1	-32.9
CC(C)CC(c1nnnn1Cc1ccco1)N1CCN(C2CCCC2)CC1.Cl (stereo not shown)	-38.1
Cc1ccc(C(=O)N2CCN(c3ccc(NC(=O)COc4ccccc4C)cc3)CC2)cc1	-73.6
Cn1c(O)c(C=NC2C(=O)C3(C)CCC2C3(C)C)c(=O)n(C)c1=O (stereo not shown)	-0.548
O=C(O)c1ccc(COCC(F)(F)C(F)F)o1	16
Cc1cc(OCc2cc(C(=O)N(C)CCCN3CCOCC3)no2)cc(C)c1Cl	-58
CN(C)N1C(N)=C(C#N)C(c2cccc(Cl)c2)C2=C1CCCC2=O (stereo not shown)	-26.2
CCCc1nnc(NC(=O)CCC(=O)N2CCN(CCOc3ccc(C)cc3)CC2)s1	-51.2
CSc1ccccc1C(=O)NC(C)c1ccc(-n2ccnc2)cc1 (stereo not shown)	-39.7
C=C(C)CC1(NC(C)c2ccccc2)CCCCC1 (stereo not shown)	4
Cc1ccc(NC(=O)C(C)Oc2ccccc2)cc1S(=O)(=O)N1CCCCCC1 (stereo not shown)	-7.7
CN1CC(C(=O)c2ccccc2)C(c2ccccc2)C1 (stereo not shown)	-5.47
O=C(NCC(c1ccco1)N1CCCC1)c1cccc(NS(=O)(=O)c2ccccc2)c1 (stereo not shown)	-5.9
CCCn1c(C)cs/c1=N\C(=S)Nc1ccccc1	12.8
Cc1nc(SCC(=O)NC2CC2)c2c(C)c(C)sc2n1	6.21
O=S(=O)(c1cccc(S(=O)(=O)N2CCC(n3nnc4ccccc43)CC2)c1)N1CCCCC1	-55.7
COc1cc(CN2CCc3c([nH]c4ccccc34)C2)cc(OC)c1	-55.7
COc1cc(/C=C2/C(=N)N3N=C(CC(=O)N4CCOCC4)SC3=NC2=O)ccc1OC(C)c1ccccc1 (stereo not shown)	11.7
N/C(=N\OC(=O)Cc1ccc([N+](=O)[O-])cc1)c1cccc(Br)c1	3.08
Cn1c(SCC(=O)Nc2ccc3[nH]c(=O)[nH]c3c2)nnc1-c1ccc(F)cc1	7.63

SMILES	hERG current change (%, negative = inhibition) at 10uM [%]
CCN(CC)CCN(C(=O)c1ccc(C(C)=O)cc1)c1nc2ccc(Cl)cc2s1.Cl	-30.2
COc1ccc(Br)cc1S(=O)(=O)N(CC(=O)N1CCN(C)CC1)c1ccccc1	-22.6
CCC(C)NC(=O)Nc1ccccc1F (stereo not shown)	-24.5
CC(OC(=O)c1cccc(S(=O)(=O)Nc2ccccc2F)c1)C(=O)NCc1ccc2c(c1)OCO2 (stereo not shown)	12.8
COc1cc2c3nnc(-c4ccc(F)cc4)c-3cn(Cc3ccc(C)cc3)c2cc1OC	2.79
OCC1(CCCc2ccccc2)CCN(C2CCSCC2)CC1	-80.5
CCN(CC)S(=O)(=O)c1ccc(N2CCOCC2)c(NCC(=O)Nc2ccc(F)cc2)c1	12.3
COc1ccc(C(=O)N2CCC(O)(c3ccc(Cl)cc3)CC2)cc1OC	-51.9
Cc1ccccc1S(=O)(=O)Cc1ccc(C(=O)NC2CCCCCC2)o1	-31.9
CC(C)N1CCC(N2CCN(Cc3ccc(-c4ccc(Cl)cc4)o3)CC2CCO)CC1 (stereo not shown)	-64.5
[O-]/[N+](=C\c1ccccc1)c1ccc(Br)cc1	-0.595
CCOC(=O)C1(CC2CCCCO2)CCN(C(=O)Nc2ccccc2)CC1 (stereo not shown)	12
CCN(CC)P(=O)(Nc1ccc(Br)cc1)c1c(C)nn(CCC#N)c1NC(=O)c1ccc(Cl)cc1 (stereo not shown)	7.19
FC(F)(F)c1cc(N2CCN(Cc3ccccc3)CC2)c2ccccc2n1	10.9
CC(NS(=O)(=O)OCC(Cl)(Cl)Cl)c1ccccc1 (stereo not shown)	9.74
Cc1nc(CCNC(=O)CC2C(=O)NCCN2Cc2ccc(F)cc2)sc1C (stereo not shown)	12.3
Cc1cccc(OCC(=O)Nc2ccc(NC(=O)c3ccco3)c(C)c2)c1	-15.3
O=C(c1cc(COc2ccc(F)cc2Cl)on1)N1CCC(c2ccncc2)CC1	-72.5
CCOC(=O)c1sc(SCC(=O)Nc2ccc(N(C)C)cc2)nc1N	-13
Cc1cccc(Cn2c(C(=O)OC(C)C)cc3c2ccn3C)c1	6.07
CC#CCCCC(=O)Nc1ccc(C(=O)O)cc1	1.36
O=C(N[C@@H](Cc1ccccc1)C(=O)OCC(=O)N1CCOCC1)c1cccs1	-9.98

SMILES	hERG current change (%, negative = inhibition) at 10uM [%]
CCN1/C(=C/c2cccc[n+]2C)Sc2ccc(OC)cc21.[I-]	-67.3
CN1CCN(CCCCC(=O)c2ccccc2)CC1.Cl	-0.477
Cc1cc(C)c2c(Cn3ccnc3)cc(=O)oc2c1	1.13
COC(=O)c1cc(S(=O)(=O)NCc2ccc3c(c2)OCO3)cn1C	-0.484
CCn1c(-c2cccnc2)n[nH]c1=S	0.542
COc1ccc(C2=C(C=Nc3c(C)n(C)n(-c4ccccc4)c3=O)C(c3ccccc3C)c3ccccc3O2)cc1OC (stereo not shown)	11.7
Cc1ccc2nc(-c3ccccc3)c(CN3CCN(c4ccccc4F)CC3)n2c1	1.85
O=C(c1cc(COc2ccc(F)cc2Cl)on1)N1CCN(C2CCCCC2)C(=O)C1	-67.9
CCN1CCN(C(=O)c2ccc(COc3cccc(Cl)c3)o2)CC1	-23.7
O=C(O)C(=O)O.O=[N+]([O-])c1cc2c(cc1CNCCc1ccc3c(c1)OCO3)OCO2	-61.5
Cc1ccc(Cn2c(SCC(C)C)nc3c2c(=O)[nH]c(=O)n3C)cc1	4.21
Cc1noc(C)c1COC(=O)CCN1c2ccccc2Sc2ccccc21	7.54
COc1ccccc1C(=O)Nc1ccnn1C1CCN(C(=O)c2ccoc2C)CC1	-62.9
Cc1ccc(NC(=S)NCC2CCN(C(C)c3ccccc3)C2)cc1C (stereo not shown)	-44.6
C/C(=N\NC(=O)COc1ccccc1[N+](=O)[O-])c1cccs1	10.3
Cc1n[nH]c(C)c1Sc1ccccc1N=Cc1cc(Cl)cc([N+](=O)[O-])c1O	-10.9
Cc1[nH]n(-c2ccc([N+](=O)[O-])cc2)c(=O)c1C=NCCN1CCN(C(=O)c2ccccc2)CC1	-71.6
Cc1nc2ccccc2c(=O)n1-c1cccc(NS(=O)(=O)c2ccccc2)c1	-20.9
COc1cccc(C(=O)NC(=S)Nc2ccc3[nH]c(=O)[nH]c3c2)c1	-70.3
COC(=O)c1[nH]c2ccccc2c1NC(=O)CN1CCC(C(N)=O)(N2CCCCC2)CC1	-35.1
CN(C)/C=C/C(=O)c1ccc(N2CCN(c3ncc(C(F)(F)F)cc3Cl)CC2)cc1	-6.08
COc1ccc(C(=O)N/N=C(\C)Cn2nc([N+](=O)[O-])cc2C)cc1	-15.8
